The values below come from PubChem BioAssay (NCI).

Values joined by “and” are separate entries in the source; they are usually repeats but may differ in a detail not shown here. Equal values may be shown once. This is part of a sample that, as a whole, favours compounds with a hit. Of some 79,000 tested, about 15% had one in any assay. A number with no mark means an inactive call. Active and inactive are the calls of the source. Rule as the data show it: active = growth inhibition above about 70%; inactive = the rest.

Experiment [1] in a line: NCI Yeast Anticancer Drug Screen. Data for the rad50 strain (AID 155).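 Also: 0% = growth of vehicle-only cultures of the same strain.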 Conditions: S. cerevisiae rad50 strain growth inhibition, stronger effect = higher value; at 50.0 µM unless noted. A digest of the protocol: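 Growth of the mutant yeast was measured after compound exposure and referenced to vehicle-treated cultures.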
Experiment [2] in a line: NCI Yeast Anticancer Drug Screen. Data for the mec2-1 strain (AID 157). Conditions: S. cerevisiae mec2-1 strain, stronger effect = higher value; at 50.0 µM unless noted. The essentials:
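mec2-1 yeast strain, carrying an alteration in DNA damage repair or cell cycle control, was exposed to compounds; growth inhibition was measured relative to vehicle-treated controls.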

The nature of experiment [3]: NCI Yeast Anticancer Drug Screen. Data for the sgs1 mgt1 strain (AID 161).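 Also: 0% = growth of cultures given vehicle only.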 Conditions: S. cerevisiae sgs1 mgt1 strain, stronger effect = higher value; at 50.0 µM unless noted. A digest of the protocol:
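Growth of a repair-deficient yeast mutant was monitored after compound treatment and expressed as inhibition relative to vehicle-treated cultures.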

A short description of experiment [4]: NCI Yeast Anticancer Drug Screen. Data for the cln2 rad14 strain (AID 165).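 Also: 0% = growth equal to vehicle treated cultures.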 Conditions: S. cerevisiae cln2 rad14 strain, stronger effect = higher value; at 50.0 µM unless noted. A digest of the protocol:
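Yeast carrying cln2 and rad14 alterations (cell cycle control and DNA damage repair) were exposed to compounds. Growth inhibition was measured against vehicle-treated controls.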

A short description of experiment [5]: NCI Yeast Anticancer Drug Screen. Data for the bub3 strain (AID 167). Conditions: S. cerevisiae bub3 mutant strain, stronger effect = higher value; at 50.0 µM unless noted. The essentials: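 Whole-cell yeast assay. The mutant strain was incubated with compounds, and growth inhibition was determined by comparison with vehicle-treated cells.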
A short description of experiment [6]: NCI Yeast Anticancer Drug Screen. Data for the mlh1 rad18 strain (AID 175). Conditions: S. cerevisiae mlh1 rad18 strain growth inhibition, stronger effect = higher value; at 50.0 µM unless noted. The essentials:
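Growth inhibition of the yeast strain was measured after compound exposure and expressed relative to vehicle-treated controls. The strain carries defined defects in DNA damage repair.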

Turning to `Cc1c(Cl)cccc1C(=O)O`, the growth inhibition in experiment [1] is -3.15%; in experiment [2] it was 10.7%; in experiment [3] it was 3.65%; in experiment [4] it was -3.15%; in experiment [5], -10%; in experiment [6] it was 27.6%.

As to `O=C(/C(=C1\SS/C(=C(/C(=O)c2ccccc2)c2ccccc2)S1)c1ccccc1)c1ccccc1`, the growth inhibition in experiment [1] was 34.6%; in experiment [2], 14.6%; in experiment [3], 17.7%; in experiment [4], 7.3%; in experiment [5] it was 5.75%; in experiment [6], 6.45%.

For `Cc1cc(=O)[nH]c2[nH]c(=O)ccc12`, the growth inhibition in experiment [1] is -11.4%; in experiment [2], 0.05%; in experiment [3], -1.5%; in experiment [4], -6.35%; in experiment [5], -2.2%; in experiment [6], 2%.

For the molecule `CC(=O)Nc1cccc(OC(=O)Nc2ccc(F)c(Cl)c2)c1`, the growth inhibition was 57.6% in experiment [1]; 60.7% in experiment [2]; 71.7% (active) in experiment [3]; 70.7% (active) in experiment [4]; 56.8% in experiment [5]; 82% (active) in experiment [6].

Consider `CCCCN1C(=O)CC2[C@@H]3CCc4cc(OC(C)=O)ccc4C3CC[C@]2(C)C1=O` (stereo not given in full), for which the growth inhibition is 11.3% in experiment [1]; 4.15% in experiment [2]; 5.45% in experiment [3]; 26.6% in experiment [4]; -7.3% in experiment [5]; -0.1% in experiment [6].

For `O=c1c(-c2ccccc2)c[nH]c2ccccc12`, the growth inhibition in experiment [1] is 26.7%; in experiment [2], 16.6%; in experiment [3], 20.9%; in experiment [4] it was 8.45%; in experiment [5] it was -10.9%; in experiment [6] it was 44.5%.

As to `CC(O)C(O)C(O)C(O)c1nc2ccccc2[nH]1` (stereo not given), the growth inhibition in experiment [1] is -18.4%; in experiment [2], -3.35%; in experiment [3], -20.6%; in experiment [4] it was -37%; in experiment [5] it was 4.35%; in experiment [6], 9.9%.

As to `CC(C)c1ccc(C2NC(c3ccccc3)c3c(ccc4ccccc34)O2)cc1` (stereo not given), the growth inhibition in experiment [1] is 36.9%; in experiment [2] it was -4.85%; in experiment [3], 6.1%; in experiment [4], 0.5%; in experiment [5] it was -1.6%; in experiment [6] it was -1.65%.

For the molecule `NC(=O)C1CC2(c3ccccn3)c3ccccc3C1c1ccccc12` (stereo not given), the growth inhibition in experiment [1] is -0.1%; in experiment [2], 7.6%; in experiment [3], 10.4%; in experiment [4] it was 4.2%; in experiment [5] it was -22.1%; in experiment [6], -6.1%.

For the molecule `Cc1cc2c(C)nn(Cc3ccccc3)c2c(C(N)=O)c1C`, the growth inhibition was 9.85% in experiment [1]; -6.65% in experiment [2]; -10% in experiment [3]; 35.6% in experiment [4]; -3.1% in experiment [5]; 51.4% in experiment [6].

For the molecule `CCC(C(=O)O)C(=O)O.[NH2-].[NH2-].[Pt+2]`, the growth inhibition in experiment [1] is 11.8%; in experiment [2], -6.6%; in experiment [3] it was -11.1%; in experiment [4], 14.1%; in experiment [5], -9.55%; in experiment [6], 2.4%.

As to `CCN(c1ccccc1)S(=O)(=O)C(C)S(=O)(=O)N(CC)c1ccccc1`, the growth inhibition in experiment [1] is -1.05%; in experiment [2] it was -10.5%; in experiment [3], -1.2%; in experiment [4], -19.8%; in experiment [5], 2.2%; in experiment [6], -6.85%.

Turning to `CCCCCCc1cc2cc(-c3csc(CC#N)n3)c(=O)oc2cc1O`, the growth inhibition in experiment [1] was 13.1%; in experiment [2] it was 14.1%; in experiment [3], -29.2%; in experiment [4], -6.6%; in experiment [5], -32.8%; in experiment [6], -32%.

`NC(=O)CC(NC(=O)CCl)C(=O)O` (stereo not given): the growth inhibition is -12.3% and -15% in experiment [1]; -24.8% and -8.15% in experiment [2]; 2.1% in experiment [3]; 12.4% in experiment [4]; -0.35% in experiment [5]; -22.4% and -16.1% in experiment [6].

With `CC1=C2CC3=C(C)C(=O)O[C@H]3C[C@@H](C)[C@@H]2CC1`, the growth inhibition in experiment [1] is 15.2%; in experiment [2], 9.9%; in experiment [3], 26%; in experiment [4], 1.15%; in experiment [5] it was 33.8%; in experiment [6] it was 2.45%.

Take `CN(C)C1=CC(=S)NC(c2ccccc2)C1` (stereo not given): the growth inhibition in experiment [1] was -2.35%; in experiment [2], -16.1%; in experiment [3], -3.7%; in experiment [4], -11.8%; in experiment [5], -15%; in experiment [6] it was -0.55%.

Take `CC(C)(C)CNCCO`: the growth inhibition in experiment [1] is -2.45%; in experiment [2], -23.4%; in experiment [3] it was -2%; in experiment [4] it was -7.5%; in experiment [5] it was -7.55%; in experiment [6], -6.3%.

In the case of `CC(C)=CC(=O)CC1(C)CCC(c2ccoc2)O1` (stereo not given), the growth inhibition in experiment [1] is -18.8%; in experiment [2], -32.9%; in experiment [3] it was -11.6%; in experiment [4] it was 14%; in experiment [5] it was 6.35%; in experiment [6], -16%.

For the molecule `CC1=C(CCC(=O)O)C(=O)C(CCC(=O)O)C(C)(C)C1` (stereo not given), the growth inhibition in experiment [1] is 19.4%; in experiment [2], 7.45%; in experiment [3], 13.2%; in experiment [4] it was 56.6%; in experiment [5] it was 4.6%; in experiment [6], 8.15%.

As to `COC(=O)c1ccccc1NS(=O)(=O)c1ccc(Cl)cc1`, the growth inhibition in experiment [1] is 42.2%; in experiment [2], 66.1%; in experiment [3], 75.7% (active); in experiment [4], 47.8%; in experiment [5] it was 93% (active); in experiment [6] it was 82.2% (active).
